Screens: PubChem, National Center for Advancing Translational Sciences (NCATS)
Only some compounds are listed: those with a hit (about 2.6% of all), similar ones and a draw of the others.
TCR act: activators of T cell receptors; 330,000 tested, under 10 active; Potency, µM (top dose mostly 9.22 µM), inactives show at the top dose activation of IL-2 secretion, hits mostly activators; primary human leukocytes, anti-CD3, IL-2 HTRF, 48 h; further: % of control where 0% means no effect
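Human primary leukocytes + a-CD3 beads + cpd, 48 hr; IL-2 in supernatant by HTRF (ex 320nm / em 665nm). No co-stimulatory signal supplied.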
Nrf2 activator: Nrf2 pathway activation. AREc32 ARE-luciferase reporter (MCF7-derived line), luminescence, 24 h. Potency, µM (doses to about 46.1 µM), inactives show top-dose activation, actives largely listed as activators. 410,000 compounds, 0.31% hits. AID 624171; further: potency means the concentration at half of the fitted maximal effect; % of control where 0% means no effect; nearly all actives have a fitted effect of over 65% in size
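Luminescent ARE reporter assay in AREc32_Fluc cells: overnight plating at 37 deg C, 24 hr compound incubation, Steady-Glo added, 30 min RT before reading.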
AT treatment: potential ataxia-telangiectasia treatment; F2112 A-T fibroblasts, KAP-1 phosphorylation AlphaLISA; neocarzinostatin DNA damage 30 min before lysis; Potency, µM (highest dose often 57.5 µM), inactives show at the highest dose activation, actives largely listed as activators; 320,000 compounds, 0.19% hits; further: potency means the concentration at half of the fitted maximal effect; % of control where 0% means no effect; nearly all actives have a fitted effect of over 45% in size
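hTERT-immortalized A-T patient fibroblasts (F2112), 500 cells/well in OPTI-MEM, 1% FBS, got compounds for 60 min, then NCS for 30 min at 37C. Lysates were then assayed for phospho-KAP-1 by AlphaLISA (anti-pKAP1 donor, anti-KAP1 acceptor beads), 6 hr at 25C.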
Nrf2 block: inhibitors of Nrf2 signaling; A549 ARE-Fluc reporter, luciferase luminescence, 18-24 h; Potency, µM (series often up to 46 µM), for inactives: at the top dose activity change, negative = inhibition, hits mostly inhibitors; AID 504444; 360,000 compounds, 2.1% hits; further: potency means the concentration at half of the fitted maximal effect; on the % scale 0 is the no-effect control and ±100 the full control effect; nearly all actives have a fitted effect of over 60% in size
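A549 ARE_Fluc cells (5000/well, 5% FBS OPTI-MEM) pre-incubated 2 h, then treated with compounds 18-24 h at 37C/5% CO2 in concentration-response. CellTiter-Fluor viability read first; BugLite luciferase luminescence after 15 min at room temperature gives Nrf2 activity.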
A549 tox-1: A549 cytotoxicity, counter-screen for Nrf2 inhibitors; A549 ARE-Fluc cells, CellTiter-Fluor viability, 18-24 h; Potency, µM (titrated, usually from 46 µM), without a hit: at the top dose activity change, negative = cytotoxicity, usual class: inhibitors; 390,000 compounds, 0.16% hits; further: potency means the concentration at half of the fitted maximal effect; on the % scale 0 is the no-effect control and ±100 the full control effect
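A549 ARE_Fluc cells in 5% FBS OPTI-MEM were exposed to compounds in concentration-response for 18-24 h at 37 deg C. Viability was read by CellTiter-Fluor fluorescence (Ex 405/Em 525) after 30 min, before the luciferase read.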
CCT chaperon mod: changes cytosolic chaperonin activity; purified chaperonin ATPase assay, HTRF ADP detection, 30 min; activity change, % (concentration not given with the values), hits read low; 360,000 compounds, 0.3% hits; in the data active means activity change below about -30%; further: on the % scale 0 is the no-effect control and ±100 the full control effect
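First, chaperonin was dispensed at 40 nM or 20 nM final depending on batch activity. Next, compounds were pinned at 76 uM and ATP added at 10 uM. After 30 min at 37 °C, ADP detection reagents ran 30 min at ambient temperature.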
FLuc counter 3: blocks purified firefly luciferase in Nrf2 counterscreen. shares compounds with Nrf2 block. purified firefly luciferase, luminescence inhibition. Potency, µM (titrated, usually from 57.5 µM), for inactives: top-dose activity change, negative = inhibition, most hits filed as inhibitors. 1,400 compounds, 4% hits; further: potency means the concentration at half of the fitted maximal effect; on the % scale 0 is the no-effect control and ±100 the full control effect; nearly all actives have a fitted effect of over 65% in size
Target sequence (P08659 whole entry, looked up): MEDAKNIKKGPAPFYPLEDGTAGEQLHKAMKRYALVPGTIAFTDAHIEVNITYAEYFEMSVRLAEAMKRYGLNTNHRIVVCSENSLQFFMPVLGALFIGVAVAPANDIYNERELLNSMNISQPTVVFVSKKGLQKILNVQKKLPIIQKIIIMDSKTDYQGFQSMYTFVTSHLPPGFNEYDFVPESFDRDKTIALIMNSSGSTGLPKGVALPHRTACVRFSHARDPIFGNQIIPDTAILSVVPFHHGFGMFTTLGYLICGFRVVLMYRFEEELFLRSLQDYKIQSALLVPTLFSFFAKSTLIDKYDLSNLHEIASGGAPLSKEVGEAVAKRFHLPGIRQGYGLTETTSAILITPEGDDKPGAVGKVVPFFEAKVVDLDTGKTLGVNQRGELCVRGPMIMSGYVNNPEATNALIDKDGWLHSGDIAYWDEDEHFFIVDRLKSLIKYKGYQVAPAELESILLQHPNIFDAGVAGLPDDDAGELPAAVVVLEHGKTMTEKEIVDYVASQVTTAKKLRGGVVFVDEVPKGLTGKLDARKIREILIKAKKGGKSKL
A549 tox-2: counter-screen for Nrf2 inhibitors: cytotoxicity in A549 ARE cells; shares compounds with Nrf2 block; A549 ARE-Fluc cells, cytotoxicity counterscreen; Potency, µM (highest dose often 46.1 µM), inactives show top-dose activity change, negative = cytotoxicity, most hits filed as inhibitors; 1,400 compounds, 2% hits; AID 720523;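 further: potency means the concentration at half of the fitted maximal effect; cells exposed to compounds for 18 to 24 hours; on the % scale 0 is the no-effect control and ±100 the full control effect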
ARE-Fluc inh: confirmation of Nrf2 inhibitors in A549 ARE reporter cells | shares compounds with Nrf2 block | A549 ARE-firefly luciferase reporter, luminescence | Potency, µM (top dose mostly 46.1 µM), for inactives: at the highest dose activity change, negative = inhibition, hits mostly inhibitors | 1,400 compounds, 74% hits; further: potency means the concentration at half of the fitted maximal effect; on the % scale 0 is the no-effect control and ±100 the full control effect; nearly all actives have a fitted effect of over 65% in size
Numbers without * were called inactive; u = inconclusive; x = no result given; [ ] = remark or other dose. Unless noted, the call rests on the fitted dose curve; in most records, active means well fitted curve in the direction sought with a large enough effect; inconclusive means small, poorly fitted or top-dose-only effect, or another doubt; inactive means no such curve, though single readings can be large; an effect the other way counts as inactive or inconclusive.

SMILES	TCR act	Nrf2 activator	AT treatment	Nrf2 block	A549 tox-1	CCT chaperon mod	FLuc counter 3	A549 tox-2	ARE-Fluc inh
CC12CC[C@H]3[C@@H](CCC4(O)C[C@H](O)CCC34/C=N/NC(=O)c3ccc(O)cc3)C1(O)CCC2C1=CC(=O)OC1 (some centres undefined)	-6%	0%	9%	-30%	-12%	0	x	x	x
CC(=O)OC(C)(C)/C=C/C(=O)C(C)(O)C1[C@H](O)C[C@@]2(C)C3CC=C4C(CC[C@@H](O)C4(C)C)[C@]3(CO)C(=O)C[C@]12C (some centres undefined)	2%	27%	-3%	0.23µM*	0.26µM*	0	3%	u	0.16µM*
CC(=O)OC1C(O)C(C)OC(OC2C(OC(=O)C3CCC4C(C3)OC3(CC(OC(=O)/C=C/c5ccccc5)C(C)CO3)C43CO3)OC(C)C(O)C2OC(C)=O)C1O (centres undefined)	-7%	-1%	x	0.023µM*	u	-1	-11%	-3%	6.5µM*
Cc1cc(-c2nc3ccccc3s2)ccc1NC(=O)c1cc(Cl)ccc1Cl	x	4%	x	u	-5%	x	x	x	x
COC(=O)C1=C(c2ccc(F)cc2OCc2ccccc2)C[C@@H]2CC[C@H]1N2C(=O)NCCOc1ccccc1	12%	-1%	13%	u	-19%	-1	x	x	x
CC[C@H]1CN2CCc3cc(OC)c(OC)cc3C2C[C@@H]1C[C@H]1NCCc2cc(OC)c(OC)cc21 (some centres undefined)	-7%	-2%	-4%	0.12µM*	u	-1	-1%	u	0.52µM*
Cc1[nH]nc2ccc(-c3cncc(OC[C@@H](N)Cc4c[nH]c5ccccc45)c3)cc12	-1%	-3%	x	5.2µM*	u	-5	-1%	u	x
Cc1cc(-n2c(/C=C/c3cccs3)nc3ccccc3c2=O)ccc1Br	x	3%	x	x	-3%	x	x	x	x
CCC1(O)C(=O)OCc2c1cc1n(c2=O)Cc2cc3cc(O)ccc3nc2-1 (centres undefined)	-32%	-2%	x	2.3µM*	14%	-2	-8%	12%	0.41µM*
c1ccc2c(c1)[IH]c1ccccc1-2	-2%	-3%	x	0.23µM*	9.2µM*	1	2%	-3%	u
COC(=O)C12OCC34C(CC5C(C)=C(O)C(=O)CC5(C)C3C(O)C1O)OC(=O)C(OC(=O)/C=C(\C)C(C)C)C24 (centres undefined)	12%	-2%	x	0.058µM*	0.29µM*	-2	0%	-12%	1.2µM*
CC[C@@]1(O)C(=O)OCc2c1cc1n(c2=O)Cc2cc3ccccc3nc2-1	x	x	3%	2.1µM*	-14%	x	2%	u	0.46µM*
CCC(C(=O)Nc1ccccc1F)N1C(=O)CN=C(c2ccccc2)c2ccccc21 (centres undefined)	x	0%	x	-7%	-3%	x	x	x	x
COC(COC(N)=O)C1=C(N2CC2)C(=O)C(C)=C(N2CC2)C1=O (centres undefined)	0%	3%	x	2.1µM*	10µM*	-9	-2%	-11%	0.058µM*
CC[C@@H](O)C[C@H]1CCC[C@@]2(C[C@@H]3OC(=O)/C=C/[C@@](C)(O)[C@@H](O)[C@H](C)[C@@H](O)[C@H](OC4CCC(N(C)C)C(C)O4)[C@@H](O)[C@](C)(O)CCCCC/C=C/[C@@H]4CC(C)(C)O[C@@]4(O)C[C@H](O2)[C@H]3C)O1 (some centres undefined)	-2%	3%	x	0.0058µM*	u	-5	0%	u	0.0073µM*
CC1=CC2OC3CC4OC(=O)C=CC=CC(=O)OCCC(C)C(O)C(=O)OCC2(CC1O)C4(C)C31CO1 (centres undefined)	-2%	-1%	x	0.073µM*	x	-2	-11%	x	3.7µM*
COc1cc2c(cc1OC)[C@H]1C(=O)c3ccc4c(c3O[C@H]1CO2)C[C@@H](C(C)(C)O)O4	3%	4%	5%	u	6%	2	x	x	x
COc1ccc(CC2NCC(O)C2OC(C)=O)cc1 (centres undefined)	3%	-5%	x	0.46µM*	u	1	1%	-5%	1.5µM*
O=S1(=O)N(Cc2ccccc2)CCCN1Cc1ccc(F)cc1Cl	x	0%	x	u	3%	x	x	x	x
COC(=O)C(O)(c1ccc(NC(=S)NC(=O)c2ccc(Cl)cc2Cl)c(C)c1)C(F)(F)F (centres undefined)	-1%[46.1 µM]	3%	-2%	u	-2%	-3	x	x	x
Cc1cccc(-n2nc(C)c(C(=O)N3CCN(c4ccccc4)CC3)c2-n2cccc2)c1	x	0%	x	u	-10%	x	x	x	x
COc1cc2c(cc1OC)[C@@H]1C(=O)c3ccc4c(c3O[C@@H]1CO2)C[C@H](C(C)C)O4	-5%	0%	5%	0.29µM*	-13%	-1	0%	-15%	0.23µM*
CC12CC[C@H]3[C@@H](CCC4(O)C[C@H](O)CCC34/C=N/NC(=O)c3ccccc3O)C1(O)CCC2C1=CC(=O)OC1 (some centres undefined)	11%	1%	5%	u	-1%	2	x	x	x
COc1ccc(-c2nc(CN3C(=O)CN=C(c4ccccc4)c4ccccc43)c(C)o2)cc1OC	x	5%	x	-16%	-1%	x	x	x	x
O=C(Nc1cccc(Cl)c1)c1cnc2sc(N3CCCC3)nn2c1=O	x	0%	x	5.2µM*	-1%	x	-3%	-11%	4.6µM*
SMILES	TCR act	Nrf2 activator	AT treatment	Nrf2 block	A549 tox-1	CCT chaperon mod	FLuc counter 3	A549 tox-2	ARE-Fluc inh
CC(=O)OC1C(=O)OCC23CCC4(C)OC4C2OC2CC(OC(=O)C=CC=CC(=O)OCCC1C)C3(C)C21CO1 (centres undefined)	-2%	-1%	x	0.016µM*	x	-1	3%	x	0.012µM*
CCC1Nc2ncnc(N3CCN(c4ccccn4)CC3)c2N(Cc2ccc(Br)cc2)C1=O (centres undefined)	1%	5%	-6%	u	-7%	-1	x	x	x
COc1ccc(C=C(C(=O)O)c2ccc(OC)cc2)cc1	2%	0%	x	u	1%	-1	x	x	x
COc1ccc(C(=O)Nc2ccccc2-c2nnn(CC(=O)Nc3ccc4c(c3)OCCO4)n2)cc1	-11%	0%	6%	u	-4%	2	x	x	x
CC(=O)c1ccc(NC(=O)CSc2nc(=O)cc(N)n2-c2ccccc2)cc1	-1%	4%	0%	u	2%	-2	x	x	x
C=CCc1c(C)nc(C)nc1N/N=C/c1ccc(N(C)C)cc1	-4%	2%	-5%	u	-1%	2	x	x	x
